VDR inh: Inhibitors of the vitamin D receptor (VDR): qHTS. AID 504847, 2011. Potency, µM, for the others: max response, negative = inhibition, usual class: inhibitors. 0.93% of 400,000 active. VDR-SRC2-3 peptide fluorescence polarization, 2 h
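Inhibition of the VDR/SRC2-3 peptide interaction is quantified by fluorescence polarization. Compounds (23 nl, pintool) incubate with the reagents for 2 hours at ambient room temperature.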
TDP1 inh: qHTS Assay for Inhibitors of Tyrosyl-DNA Phosphodiesterase (TDP1). AID 485290, 2010. recombinant TDP1, AlphaScreen DNA substrate cleavage. Tyrosyl-DNA phosphodiesterase 1 (Homo sapiens), Q9NUW8. 0.28% of 350,000 active. Potency, µM (highest dose often 130 µM), inactives show top-dose activity change, negative = inhibition, usual class: inhibitors; note: nearly all actives have a fitted effect of over 40% in size
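Compounds were preincubated with Tdp1 (1 nM final) for 15 min at room temperature before substrate (15 nM final) started a 5 min reaction; beads (10 ug/ml final) were then added for 10 min before AlphaScreen detection.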
PLK1 PBD inh: qHTS for Inhibitors of PLK1-PDB (polo-like kinase 1 - polo-box domain): Primary Screen; 2.8% of 360,000 active; Potency, µM, for inactives: max response, negative = inhibition, actives largely listed as inhibitors; AID 720504, 2013; Plk1 PBD binding of FITC phosphopeptide, fluorescence polarization; note: series mostly up to about 57 µM; nearly all actives have a fitted effect of over 65% in size
Target sequence (P53350 whole entry, looked up, the tested form may be a part): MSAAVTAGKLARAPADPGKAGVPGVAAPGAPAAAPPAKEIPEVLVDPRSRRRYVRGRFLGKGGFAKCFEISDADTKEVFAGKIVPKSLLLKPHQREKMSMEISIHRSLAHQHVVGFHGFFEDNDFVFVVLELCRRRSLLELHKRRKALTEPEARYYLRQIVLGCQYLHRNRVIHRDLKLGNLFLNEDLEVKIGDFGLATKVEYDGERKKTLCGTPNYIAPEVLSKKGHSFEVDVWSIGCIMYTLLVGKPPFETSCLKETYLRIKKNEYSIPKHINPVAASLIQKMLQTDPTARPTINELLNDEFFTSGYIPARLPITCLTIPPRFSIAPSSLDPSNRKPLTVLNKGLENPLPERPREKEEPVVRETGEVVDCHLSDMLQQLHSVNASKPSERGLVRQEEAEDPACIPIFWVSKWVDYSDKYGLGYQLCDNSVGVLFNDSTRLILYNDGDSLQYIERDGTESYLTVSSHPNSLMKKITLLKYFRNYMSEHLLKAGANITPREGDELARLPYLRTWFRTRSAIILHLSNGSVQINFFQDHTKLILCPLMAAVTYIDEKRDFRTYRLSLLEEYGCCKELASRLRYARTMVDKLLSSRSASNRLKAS
KAT2A inh: qHTS Assay for Inhibitors of GCN5L2. Histone acetyltransferase KAT2A (Homo sapiens), Q92830. GCN5L2 HAT assay, ThioGlo1 CoA-SH fluorescence. Potency, µM (series often up to 58.9 µM), for the others: at the top dose activity change, negative = inhibition, most hits filed as inhibitors. 0.21% of 390,000 active
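Compounds, pin-transferred from DMSO stocks, meet 20nM GCN5L2 for 15 min before the reaction begins with H3(1-25) peptide (75uM) and acetyl-CoA (70uM). Thiol-reactive ThioGlo1 reports CoA release over 20 min at room temperature.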
TDP1 cell noCPT: qHTS for Inhibitors of human tyrosyl-DNA phosphodiesterase 1 (TDP1): qHTS in cells in absence of CPT. DT40 Tdp1-/- hTDP1 cells, no CPT, ATP luminescence, 48 h. Potency, µM (series often up to 46.2 µM), without a hit: at the top dose activity change, negative = growth inhibition, most hits filed as inhibitors. 15% of 420,000 active; note: nearly all actives have a fitted effect of over 55% in size
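Compound effects on proliferation are scored in DT40 Tdp1-/-;hTDP1 cells in the absence of CPT. ATP levels (CellTiter-Glo luminescence) are recorded after a ≥48 hr, 37 °C incubation.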
DT40 TDP1 CPT: qHTS for Inhibitors of human tyrosyl-DNA phosphodiesterase 1 (TDP1): qHTS in cells in presence of CPT | 12% of 420,000 active | Potency, µM (series often up to 46.2 µM), inactives show top-dose activity change, negative = growth inhibition, usual class: inhibitors | chicken DT40 Tdp1-/-;hTDP1 cells + 20 nM CPT, ATP luminescence, 48 h; note: nearly all actives have a fitted effect of over 55% in size
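Chicken DT40 Tdp1-/- cells complemented with human TDP1, 400 cells/well, exposed to compounds plus 20 nM camptothecin for at least 48 h at 37 C; viability read as ATP content by CellTiter-Glo luminescence.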
The depositor's hits bear a star; ? = inconclusive; / = no result shown; [ ] = remark or other dose. In the library only some 18% were active in any assay of this set; here they are far more common. Calls come from the whole dose curve; as a rule, active = well fitted curve in the direction sought with a large enough effect; inconclusive = small, poorly fitted or top-dose-only effect, or another doubt; inactive = no such curve, though single readings can be large; an effect the other way counts as inactive or inconclusive. % is set by controls: 0 for no effect and ±100 for the full control effect; potency is the fitted concentration of half-maximal effect.

SMILES	VDR inh	TDP1 inh	PLK1 PBD inh	KAT2A inh	TDP1 cell noCPT	DT40 TDP1 CPT
Cc1ccc([N+](=O)[O-])cc1NC(=O)CSc1n[nH]c(-c2cccnc2)n1	5%	11%	-6%	0%	-11%	-21%
CC1Cc2cc(-c3csc(NC(=O)Cc4ccccc4)n3)ccc2N1S(C)(=O)=O (configuration not stated)	-9%	2%	-2%	-29%	10µM*	16µM*
Cc1ccc(Cn2nnnc2CN2CCC(c3nc4ccc(Cl)cc4[nH]3)CC2)cc1	-3%	5%	-4%	-2%	2.3µM*	2.6µM*
COc1ccc(N2CCN(CCCNC(=O)Cn3c(-c4cccs4)cc4ccccc43)CC2)cc1	9%	10%	/	1%	23µM*	18µM*
O=C(Nc1ccc(Cl)c(Cl)c1)c1cccc(S(=O)(=O)NCc2cccnc2)c1	-9%	0%	-20%	-3%	12µM*	5.8µM*
Cn1ccc2cc(S(=O)(=O)N3CCCC(C(=O)NCc4ccccc4)C3)ccc21 (configuration not stated)	-1%	4%	/	-1%	6%	-28%
COc1ccc(C(=O)Nc2ccc(C(=O)O)cc2NC(=O)c2ccc(OC)cc2)cc1	-6%	/	-19%	-4%	-5%	-2%
N#C/C(=C\c1c(N2CCC(C(N)=O)CC2)nc2ccccn2c1=O)S(=O)(=O)c1ccc(Cl)cc1	10%	3%	1%	-5%	3%	-2%
Cc1ccc(CN2C(=O)C(=O)c3cc(C)ccc32)cc1	?	6%	-23%	-5%	0.65µM*	0.58µM*
O=C(c1ccc(Cl)c(S(=O)(=O)NCc2cccnc2)c1)N1CCCC1	-21%	1%[56.1 µM]	-23%	-6%	2.9µM*	?
Cc1ccc(N2CCN(/N=C/c3ccncc3)CC2)cc1	2%	11%	-9%	-5%	18µM*	21µM*
Cc1ncoc1C(=O)N1CCCC(N2CCN(c3ccccc3F)CC2)C1 (configuration not stated)	5%	5%	-1%	-5%	14%	-3%
Cc1cccc(-c2ccc3ncnc(NCc4cc(C)cs4)c3c2)c1	/	/	/	-16%	/	/
CCOc1ccc(Cl)cc1S(=O)(=O)N1CCC(C(=O)NC2CC2)CC1	?	8%	3%	5%	4%	-1%
C=CCn1c(=O)c(C(=O)Nc2ncccc2C)c(O)c2ccccc21	/	/	-7%	/	-9%	-9%
COc1ccccc1Nc1nc(-c2sc(NC(=O)c3cccc(Cl)c3)nc2C)cs1	/	9%	/	-19%	/	/
O=C(O)C(CCCCNS(=O)(=O)c1ccc(F)cc1)NS(=O)(=O)c1ccc(F)cc1 (configuration not stated)	2%	/	-2%	3%	1%	-4%
COc1ccccc1NC(=O)C1=C(C)Nc2nc(SCc3ccccc3)nn2C1c1cccnc1 (configuration not stated)	-10%	3%	/	-2%	?	21µM*
COCCn1c(COc2cccc(OC)c2)nnc1SCC(=O)NC1CCCC1	1%	4%	-6%	-5%	6%	0%
Cc1ccc(CNC(=O)CN(c2cc(C)cc(C)c2)S(=O)(=O)c2c(C)noc2C)cc1	-17%	-2%	/	1%	?	-28%
CCn1c(SCC(=O)c2cc(C)ccc2C)nc2cc(S(=O)(=O)N3CCOCC3)ccc21	-10%	-3%	-4%	-6%	18µM*	?
CCCc1nc2ccccc2c(C(=O)OC(C)C(=O)NCc2ccc3c(c2)OCO3)c1CC (configuration not stated)	-4%	3%	4%	-7%	18µM*	29µM*
CCCN1C(=O)C(O)(C2CC(=O)CC(C)(C)O2)c2ccccc21 (configuration not stated)	-3%	7%	-5%	2%	5.8µM*	5.8µM*
CC(C)C(=O)N1CCN(c2ccccc2NC(=O)c2ccc3c(c2)OCCO3)CC1	3%	/	-17%	/	-3%	-8%
COC(=O)C1N2C(=O)N(C)[C@H](C(=O)OC)[C@H]2SC1(C)C (some centres not stated)	/	/	/	/	-3%	-9%
SMILES	VDR inh	TDP1 inh	PLK1 PBD inh	KAT2A inh	TDP1 cell noCPT	DT40 TDP1 CPT
CCc1ccc(OCC(=O)Nc2ccc(Cl)c(-c3nc4ncccc4o3)c2)cc1	-13%	3%[12.3 µM]	/	2%	?	?
c1ccc2c(c1)oc1c(-c3cccc4nccn34)cccc12	/	/	-3%	/	?	13µM*
CN1OC[C@@H]2CN(Cc3ccc(Cl)cc3)[C@H](c3cccc(Br)c3)C[C@@H]21	10%	/	7%	/	16µM*	?
Cc1cc(C(=O)COC(=O)Cc2n[nH]c(=O)c3ccccc23)c(C)n1-c1cccc(C(F)(F)F)c1	3%	3%	-12%	-4%	16µM*	?
COc1ccccc1CNCCCCCCNCCCCCCCCNCCCCCCNCc1ccccc1OC	-2%	15%[56.1 µM]	/	0%	6.5µM*	13µM*
COc1ccc(O)c(C(=O)CC(=O)c2ccccc2C)c1	-2%	-3%	-19%	-2%	5.8µM*	7.3µM*
Cc1ccc(S(=O)(=O)NCCC(=O)NC2CCC(C)CC2)cc1 (configuration not stated)	-11%	1%	0%	2%	3%	-5%
CS(=O)(=O)c1ccc(-c2cnc3c(NC=O)cc(-c4ccsc4)cn23)cc1	/	/	?	/	18µM*	23µM*
N#Cc1ccc(N2CCOCC2)c([N+](=O)[O-])c1	?	7%	15µM*	-4%	-25%	-16%
CC1CCCC(NC(=O)CCC(=O)c2ccc(F)cc2)C1C (configuration not stated)	-18%	0%	24µM*	-4%	-28%	?
O=c1cc(CO)oc(CN2CCN(c3cccc(C(F)(F)F)c3)CC2)c1O	4%	9%	1%	-1%	?	?
CCS(=O)(=O)c1ccc(C(=O)Nc2ccccc2)c(Cl)c1Cl	15%	0%	-2%	-8%	?	?
COc1ccc(C2c3ccc(OCc4ccccc4)cc3Oc3ncn(CCN4CCOCC4)c(=N)c32)cc1OC (configuration not stated)	/	5%	/	/	/	/
